NS1 inh: qHTS Assay for Inhibitors of Influenza NS1 Protein Function. 0.4% of 270,000 active. Potency, µM (doses to about 46.1 µM); note: actives are rising curves; nearly all actives have a fitted effect of over 50% in size
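Recovery from NS1-induced slow growth read by OD600 in budding yeast switched to galactose assay medium (pH 6.0, -URA) at 1:100 dilution. Compound 23 nl per well; the matching strain lacking NS1 serves as control.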
Shiga inhibitor: A qHTS for Small Molecule Inhibitors of Shiga Toxin; Vero cells, Shiga toxin protein synthesis inhibition reporter; inhibition, % at 38.7 µM; 9.2% of 290,000 active; in the data active = inhibition mostly above about 28%, no sharp cut-off; inactive = mostly below about 43%
SARS PLP yeast: qHTS of Yeast-based Assay for SARS-CoV PLP; S. cerevisiae expressing SARS-CoV PLpro, growth rescue; Potency, µM (highest dose often 32.9 µM), hits mostly activators; 0.19% of 330,000 active; note: nearly all actives have a fitted effect of over 55% in size
CHX counter: Cycloheximide Counterscreen for Small Molecule Inhibitors of Shiga Toxin; 12% of 300,000 active; AID 2314, 2010; max response, %; cell reporter, cycloheximide protein synthesis inhibition counterscreen; in the data active = max response mostly above about 13%, no sharp cut-off; inactive = mostly below about 14%; note: read at 38.3 µM for the half of the compounds with a filed dose
Each line names hits and unclear results; the compound was inactive in the other large screens. In the library only some 12% were active in any assay of this set; here they are far more common. Unless noted, calls come from the whole dose curve.

O=C(c1ccc(S(=O)(=O)N2CCCC2)cc1)N1CCCC(C(F)(F)F)C1 (stereo not given)	none (no result: NS1 inh, Shiga inhibitor, CHX counter)
CNC(=O)COC(=O)c1ccccc1Nc1ccccc1	Shiga inhibitor 118, CHX counter 17
O=C(Nc1cccs1)Nc1ccccc1Br	Shiga inhibitor 47, CHX counter 30 (no result: NS1 inh)
Cc1ccc(Nc2nnc(SCC(=O)Nc3ccc(S(=O)(=O)N4CCOCC4)cc3)s2)cc1	Shiga inhibitor 110.9, CHX counter 49.0
Cn1c(N)c(C(=O)CSc2nc(C3CC3)n(-c3ccccc3)n2)c(=O)n(C)c1=O	none (no result: NS1 inh, Shiga inhibitor, CHX counter)
CC(=O)Nc1cccc(-c2cc(-c3c(Cl)cccc3Cl)no2)c1	none
COc1ccc(-n2nc(C(=O)NCC(=O)N3CCCC3)c3ccccc3c2=O)c(OC)c1	none
COc1ccccc1C1CC(=O)Oc2cc(C)c(Br)c(C)c21 (stereo not given)	none (no result: NS1 inh)
COC(=O)[C@@]12CCCCN1[C@H](c1ccc(-c3ccc(OC)cc3)c(OC)c1)[C@@H]1C(=O)N(C)C(=O)[C@@H]12	none (no result: NS1 inh, Shiga inhibitor, CHX counter)
CCC[C@H]1COCCS(=O)(=O)N1Cc1ccccc1	none
COc1ccc(NC(=O)CSc2nccn2Cc2ccco2)cc1OC	Shiga inhibitor 35.7, CHX counter 27.5
Cc1ccccc1-n1cc(CNC(=O)CCc2nnc(CCc3ccccc3)o2)cn1	none
O=C1C(NS(=O)(=O)c2ccccc2)=C(N2CCN(c3ccc(F)cc3)CC2)C(=O)c2ccccc21	none
COc1cccc(C(=O)OCCNC(=O)c2cccnc2)c1	none
O=C(Nc1ccc(C2=NCCN2)cc1)c1ccc(Cl)c(C(=O)Nc2ccc(C3=NCCN3)cc2)c1	none
O=c1[nH]c(N/N=C/c2ccc(O)cc2)nc2ccccc12	Shiga inhibitor 64, CHX counter 36
CCN(CC)S(=O)(=O)c1ccc(N2CCCC2)c(C(=O)OCC(=O)Nc2cc(C)on2)c1	none
CC(C)CCNC(=S)Nc1ccc(Br)cc1	Shiga inhibitor 47.9, CHX counter 30.0
O=C(COC(=O)CCCN1C(=O)c2cccc3cccc(c23)C1=O)Nc1cccc(C(F)(F)F)c1	none
Cc1ccc(NC(=O)N2CCCC(c3nc(-c4ccc(F)cc4)no3)C2)cc1 (stereo not given)	Shiga inhibitor 59.9
CC(C)CCNC(=O)COc1ccc(C(=O)c2ccccc2)cc1	none (no result: NS1 inh)
Cc1ccc(OCn2c(=O)sc3ccccc32)cc1	Shiga inhibitor 65, CHX counter 47
Cc1ccc(C(=O)Nc2cccc(NC(=O)CN3CCCCC3)c2)cc1	CHX counter 14 (no result: Shiga inhibitor)
Cc1ccc(SCc2cn3c(C)csc3n2)cc1	Shiga inhibitor 74, CHX counter 44
CCOC(=O)CNC(=O)C(NC(=O)C1CCC(C)CC1)C(C)CC (stereo not given)	none
CC(C)=CCN1CCN(Cc2cccn2-c2ccccn2)CC1CCO (stereo not given)	none
CC(CCOC1=NS(=O)(=O)c2ccccc21)NC(=O)C(=O)Nc1ccccc1 (stereo not given)	Shiga inhibitor 65, CHX counter 29
O=C(N/N=C/c1ccc(F)cc1)c1ccccc1	Shiga inhibitor 126, CHX counter 33 (no result: NS1 inh)
Cc1ccc(C(=O)Nc2nnc(-c3ccco3)o2)cc1C	Shiga inhibitor 57, CHX counter 22
Cc1ccc(N/N=C(\Cc2nc3ccccc3[nH]2)c2ccccc2)cc1	Shiga inhibitor 48, CHX counter 35
CCOC(=O)c1cc(NC(=O)N(CC)C2CCCCC2)c(C)nc1C	SARS PLP yeast 14µM
Clc1ccccc1OCc1nc(-c2ccccn2)no1	Shiga inhibitor 70, CHX counter 33
O=C(O)c1cc(-c2ccccc2)on1	none
COc1ccc(N=C2NC(=O)S/C2=C\c2ccc(N(C)C)cc2)cc1	Shiga inhibitor 60, CHX counter 34
CSc1nnc2c(n1)c(C)nn2-c1ccc(C)cc1	CHX counter 20
COc1ccc(/C=C/C(=O)Nc2cccnc2Cl)cc1	Shiga inhibitor 60.4, CHX counter 42.0
CCCCNC(=S)NNC(=O)c1ccc2c(c1)OCO2	none
Cc1ccc(S(=O)(=O)N2CCCCC2)cc1NC(=O)c1ccc2ccccc2n1	Shiga inhibitor 47, CHX counter 46
COc1ccc(/C=N/n2c(C)nc3ccccc3c2=O)cc1	none
CCOC(=O)c1c(C)[nH]c(/C(C)=N/O)c1C	none
Fc1ccc(-n2ncc3c(SCc4cccnc4)ncnc32)cc1	CHX counter 20
O=C(Nc1nnc(-c2ccco2)o1)c1ccc(Cl)cc1	Shiga inhibitor 42, CHX counter 29 (no result: NS1 inh)
O[C@@H](c1cc(-c2ccccc2)nc2c1ccc1ccccc12)C1CCCCN1 (stereo not given in full)	none (no result: Shiga inhibitor, SARS PLP yeast, CHX counter)
Clc1cccc(Cl)c1CNCCCSc1ncccn1	CHX counter 7.1
C(=N\n1cnnc1)/c1ccc(OCc2cccc3ccccc23)cc1	CHX counter 20
COc1ccc(/C=C\C(=O)NCC(=O)N/N=C/c2cccc(OC)c2O)cc1	none
O=C1c2ccccc2C(=O)C12OC2c1ccc(Cl)cc1Cl (stereo not given)	none
COC(=O)c1cccc(/C=N/NC(N)=S)c1O	CHX counter 27
Cc1ccc(NC(=O)c2ccc(OC(=O)COc3cccc(Cl)c3)cc2)cc1	Shiga inhibitor 50.9, CHX counter 36.0
COc1ccc(-c2n[nH]c(C)c2-c2ccc(Cl)cc2)c(O)c1	none
Oc1ccc(Nc2nc(-c3ccc4ccccc4c3)cs2)cc1	Shiga inhibitor 121, CHX counter 49
COCCNC(=O)/C=C/c1c(Cl)cccc1Cl	none
CCN(CC)c1ccc(/C=N/O)cc1	CHX counter 16.7 (no result: NS1 inh)
COc1ccc2cc(C(=O)NCCc3ccccc3)[nH]c2c1	CHX counter 22
Cc1ccc(C(=O)Nc2ccc3c(c2)C(=O)NC3=O)cc1	CHX counter 14
COCCNC(=O)/C(C#N)=C/c1ccc(SC)cc1	Shiga inhibitor 65, CHX counter 30 (no result: NS1 inh)
Cc1ccc(NS(=O)(=O)c2cccc(C(=O)N3CCN(c4ncccn4)CC3)c2)cc1	none (no result: NS1 inh, Shiga inhibitor, CHX counter)
CC1CN=C(NCc2ccccc2Cl)S1 (stereo not given)	Shiga inhibitor 41.8, CHX counter 24.6
CCCc1ccc(-c2cc(C(=O)NCCc3ccc(S(N)(=O)=O)cc3)c3ccccc3n2)cc1	Shiga inhibitor 94.7, CHX counter 54.3
CC(C)c1ccc(-c2csc3nc[nH]c(=O)c23)cc1	CHX counter 24 (no result: Shiga inhibitor)
COC(=O)c1c(NC(=O)c2ccco2)sc2c1CCC2	none
O=C(c1ccccc1)n1ccc2ccccc21	Shiga inhibitor 136.6, CHX counter 31.3
O=C(N/N=C/C1CCCCC1)c1ccccn1	Shiga inhibitor 165.8, CHX counter 48.6
Cc1cccc(NC(=O)/C(C#N)=C/c2ccc(Cl)cc2)n1	none
Cc1ccc(-n2c(C)nnc2SCC(=O)N(C)C2CCS(=O)(=O)C2)cc1 (stereo not given)	none (no result: NS1 inh, Shiga inhibitor, CHX counter)
